Results: paper PMC7862700, “An all-to-all approach to the identification of sequence-specific readers for epigenetic DNA modifications on cytosine”

How the values were obtained:
Experiment in all cases: DAPPL (digital affinity profiling via proximity ligation, sequencing); 10 mM Tris-HCl pH 7.5, 50 mM NaCl, 1 mM DTT, 4% glycerol, room temperature, 30 min; GST-TFs on glutathione beads, 16-mer random dsDNA library, 0.1% formaldehyde crosslink after washing; high values mean tight binding
Settings in all cases: protein: recombinant; tags: N-terminal GST; dsDNA, one strand shown
ELK1 = molecular target: T1, ELK1 (Homo sapiens, UniProt P19419 1-428)
T1 sequence: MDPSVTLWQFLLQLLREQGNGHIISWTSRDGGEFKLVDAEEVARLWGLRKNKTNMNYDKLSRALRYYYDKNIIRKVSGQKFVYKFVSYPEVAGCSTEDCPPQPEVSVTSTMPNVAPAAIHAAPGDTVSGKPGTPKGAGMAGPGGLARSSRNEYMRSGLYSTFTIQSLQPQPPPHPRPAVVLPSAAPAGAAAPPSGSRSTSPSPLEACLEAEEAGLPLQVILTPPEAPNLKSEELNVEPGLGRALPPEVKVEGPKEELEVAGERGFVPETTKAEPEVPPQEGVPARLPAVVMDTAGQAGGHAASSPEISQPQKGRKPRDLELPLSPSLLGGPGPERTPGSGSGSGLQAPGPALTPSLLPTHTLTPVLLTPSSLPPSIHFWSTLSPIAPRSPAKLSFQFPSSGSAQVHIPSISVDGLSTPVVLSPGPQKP
Procedure, shortened: (§1)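 GST fusions of human transcription factors were expressed in yeast and captured with glutathione beads. Once given DNA barcodes and pooled alongside a tag-only sample, they were incubated for 30 min at room temperature with 200 nmole of a random double-stranded 16-mer DNA library in Tris/NaCl/DTT/glycerol buffer, then washed, crosslinked (0.1% formaldehyde), proximity-ligated, PCR-amplified and sequenced on an Illumina NextSeq500. The binding signal of each hexamer is its read frequency for a factor divided by its frequency for the tag-only sample.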

GABPA = molecular target: T2, GABPA (Homo sapiens, UniProt Q06546 1-454)
T2 sequence: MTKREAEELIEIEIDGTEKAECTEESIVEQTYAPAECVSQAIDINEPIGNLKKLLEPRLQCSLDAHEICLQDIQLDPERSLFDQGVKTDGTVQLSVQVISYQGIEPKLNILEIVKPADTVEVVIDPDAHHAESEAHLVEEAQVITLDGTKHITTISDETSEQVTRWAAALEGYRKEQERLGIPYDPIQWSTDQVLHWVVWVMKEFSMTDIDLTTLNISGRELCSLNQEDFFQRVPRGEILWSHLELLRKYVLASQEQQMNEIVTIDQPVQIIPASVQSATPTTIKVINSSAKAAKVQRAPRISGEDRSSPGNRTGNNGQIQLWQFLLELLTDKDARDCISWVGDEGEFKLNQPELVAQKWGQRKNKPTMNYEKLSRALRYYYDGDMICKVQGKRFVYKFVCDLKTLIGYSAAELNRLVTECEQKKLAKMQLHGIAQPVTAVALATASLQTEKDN
Procedure, shortened: as §1

ERG = molecular target: T3, ERG (Homo sapiens, UniProt P11308 1-479)
T3 sequence: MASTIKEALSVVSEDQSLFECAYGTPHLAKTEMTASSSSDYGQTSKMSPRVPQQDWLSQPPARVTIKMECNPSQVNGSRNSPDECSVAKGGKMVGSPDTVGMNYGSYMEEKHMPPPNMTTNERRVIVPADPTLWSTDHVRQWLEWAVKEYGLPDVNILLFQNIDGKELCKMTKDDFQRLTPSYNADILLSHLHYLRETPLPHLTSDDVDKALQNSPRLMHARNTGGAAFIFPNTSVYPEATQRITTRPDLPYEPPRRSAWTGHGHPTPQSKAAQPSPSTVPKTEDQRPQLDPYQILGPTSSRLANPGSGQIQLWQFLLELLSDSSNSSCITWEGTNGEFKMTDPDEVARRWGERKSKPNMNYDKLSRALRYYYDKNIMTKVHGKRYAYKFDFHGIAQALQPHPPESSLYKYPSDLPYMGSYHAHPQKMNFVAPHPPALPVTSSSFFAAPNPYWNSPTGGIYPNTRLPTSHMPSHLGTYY
Procedure, shortened: as §1

ELF1 = ELF1 (Homo sapiens, UniProt P32519 1-619)
Procedure, shortened: as §1

SPIB = SPIB (Homo sapiens, UniProt Q01892 1-262)
Procedure, shortened: as §1

ETV5 = ETV5 (Homo sapiens, UniProt P41161 1-510)
Procedure, shortened: as §1

ELF4 = ELF4 (Homo sapiens, UniProt Q99607 1-663)
Procedure, shortened: as §1

ELK4 = molecular target: T4, ELK4 (Homo sapiens, UniProt P28324-2 1-405)
T4 sequence: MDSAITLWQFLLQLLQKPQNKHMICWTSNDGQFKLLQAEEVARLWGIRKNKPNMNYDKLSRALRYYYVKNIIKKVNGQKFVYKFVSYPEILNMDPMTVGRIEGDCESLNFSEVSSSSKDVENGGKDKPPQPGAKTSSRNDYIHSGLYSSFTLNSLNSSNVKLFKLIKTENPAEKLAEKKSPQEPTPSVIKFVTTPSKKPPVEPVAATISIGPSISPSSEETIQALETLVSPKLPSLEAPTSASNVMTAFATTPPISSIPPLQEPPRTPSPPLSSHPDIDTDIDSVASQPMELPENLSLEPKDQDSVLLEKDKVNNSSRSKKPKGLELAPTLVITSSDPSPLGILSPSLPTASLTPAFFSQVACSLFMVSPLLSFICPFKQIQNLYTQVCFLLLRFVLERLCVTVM
Procedure, shortened: as §1

ETV1 = ETV1 (Homo sapiens, UniProt P50549 1-477)
Procedure, shortened: as §1

ERF = molecular target: T5, ERF (Homo sapiens, UniProt P50548 1-548)
T5 sequence: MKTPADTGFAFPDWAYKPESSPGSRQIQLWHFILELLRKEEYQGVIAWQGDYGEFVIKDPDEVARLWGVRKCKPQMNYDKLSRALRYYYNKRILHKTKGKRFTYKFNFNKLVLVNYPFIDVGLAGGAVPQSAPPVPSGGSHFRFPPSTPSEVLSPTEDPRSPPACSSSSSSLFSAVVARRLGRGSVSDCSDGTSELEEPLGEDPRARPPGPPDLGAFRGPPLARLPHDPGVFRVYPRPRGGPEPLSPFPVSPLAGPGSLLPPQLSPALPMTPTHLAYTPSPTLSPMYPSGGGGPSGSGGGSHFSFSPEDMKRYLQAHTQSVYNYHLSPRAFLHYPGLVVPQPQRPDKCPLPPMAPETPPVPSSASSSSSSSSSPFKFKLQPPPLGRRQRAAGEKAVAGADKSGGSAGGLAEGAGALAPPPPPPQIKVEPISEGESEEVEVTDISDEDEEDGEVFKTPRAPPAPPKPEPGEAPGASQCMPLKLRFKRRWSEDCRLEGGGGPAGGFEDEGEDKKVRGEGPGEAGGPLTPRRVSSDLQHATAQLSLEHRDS
Procedure, shortened: as §1

ETV3L = molecular target: T6, ETV3L (Homo sapiens, UniProt Q6ZN32 1-361)
T6 sequence: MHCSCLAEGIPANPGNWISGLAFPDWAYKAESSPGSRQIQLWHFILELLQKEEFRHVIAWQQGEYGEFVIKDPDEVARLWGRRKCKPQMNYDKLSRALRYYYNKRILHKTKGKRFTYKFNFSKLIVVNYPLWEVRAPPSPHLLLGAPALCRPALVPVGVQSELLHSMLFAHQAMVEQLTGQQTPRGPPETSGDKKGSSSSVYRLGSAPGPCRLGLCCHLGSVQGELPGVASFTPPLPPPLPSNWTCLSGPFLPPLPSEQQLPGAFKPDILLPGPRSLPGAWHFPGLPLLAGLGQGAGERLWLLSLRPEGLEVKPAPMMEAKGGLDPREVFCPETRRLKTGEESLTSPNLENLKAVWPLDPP
Procedure, shortened: as §1

ETS2 = molecular target: T7, ETS2 (Homo sapiens, UniProt P15036 1-469)
T7 sequence: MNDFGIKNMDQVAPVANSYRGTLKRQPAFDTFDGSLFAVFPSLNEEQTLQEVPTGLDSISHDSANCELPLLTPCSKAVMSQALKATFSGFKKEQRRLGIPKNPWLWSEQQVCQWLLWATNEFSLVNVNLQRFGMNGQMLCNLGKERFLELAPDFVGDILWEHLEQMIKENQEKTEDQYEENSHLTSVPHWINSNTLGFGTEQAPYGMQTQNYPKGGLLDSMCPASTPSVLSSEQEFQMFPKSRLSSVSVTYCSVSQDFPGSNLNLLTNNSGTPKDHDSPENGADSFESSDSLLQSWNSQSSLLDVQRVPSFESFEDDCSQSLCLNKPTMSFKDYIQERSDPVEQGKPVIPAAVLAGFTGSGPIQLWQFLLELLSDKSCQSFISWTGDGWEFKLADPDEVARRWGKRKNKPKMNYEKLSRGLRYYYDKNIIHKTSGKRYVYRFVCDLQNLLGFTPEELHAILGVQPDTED
Procedure, shortened: as §1

ETV3 = molecular target: T8, ETV3 (Homo sapiens, UniProt P41162-2 1-143)
T8 sequence: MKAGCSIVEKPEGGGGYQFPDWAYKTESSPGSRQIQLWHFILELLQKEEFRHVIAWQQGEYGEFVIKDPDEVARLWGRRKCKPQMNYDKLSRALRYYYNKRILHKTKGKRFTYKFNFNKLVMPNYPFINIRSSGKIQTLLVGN
Procedure, shortened: as §1

ETV6 = ETV6 (Homo sapiens, UniProt P41212 1-452)
Procedure, shortened: as §1

ETV6, sequence (P41212 whole entry): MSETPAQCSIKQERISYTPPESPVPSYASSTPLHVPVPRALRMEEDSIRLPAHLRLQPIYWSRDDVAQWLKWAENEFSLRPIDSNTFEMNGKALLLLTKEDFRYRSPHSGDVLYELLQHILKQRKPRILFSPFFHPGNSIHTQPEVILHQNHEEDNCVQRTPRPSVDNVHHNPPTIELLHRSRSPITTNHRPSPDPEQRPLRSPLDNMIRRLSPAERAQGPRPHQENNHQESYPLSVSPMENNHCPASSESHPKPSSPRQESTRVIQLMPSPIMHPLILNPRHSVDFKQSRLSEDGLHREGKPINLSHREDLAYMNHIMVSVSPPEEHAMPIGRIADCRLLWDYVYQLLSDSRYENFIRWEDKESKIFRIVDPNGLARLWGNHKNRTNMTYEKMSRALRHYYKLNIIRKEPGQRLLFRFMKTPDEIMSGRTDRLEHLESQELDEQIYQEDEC
ETV1, sequence (P50549 whole entry): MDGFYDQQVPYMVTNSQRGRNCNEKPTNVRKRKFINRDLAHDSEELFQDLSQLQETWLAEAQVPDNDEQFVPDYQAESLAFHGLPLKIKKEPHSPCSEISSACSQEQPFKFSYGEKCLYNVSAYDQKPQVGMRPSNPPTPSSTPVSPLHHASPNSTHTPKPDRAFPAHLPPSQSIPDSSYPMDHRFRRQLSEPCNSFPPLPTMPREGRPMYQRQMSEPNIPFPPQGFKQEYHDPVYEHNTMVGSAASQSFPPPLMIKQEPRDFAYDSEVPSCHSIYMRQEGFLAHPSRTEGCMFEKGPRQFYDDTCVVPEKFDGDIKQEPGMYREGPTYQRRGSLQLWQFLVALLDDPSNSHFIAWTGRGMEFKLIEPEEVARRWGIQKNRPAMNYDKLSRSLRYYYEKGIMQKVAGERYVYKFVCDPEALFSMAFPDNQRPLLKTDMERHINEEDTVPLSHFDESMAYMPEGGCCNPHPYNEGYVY
ELF4, sequence (Q99607 whole entry): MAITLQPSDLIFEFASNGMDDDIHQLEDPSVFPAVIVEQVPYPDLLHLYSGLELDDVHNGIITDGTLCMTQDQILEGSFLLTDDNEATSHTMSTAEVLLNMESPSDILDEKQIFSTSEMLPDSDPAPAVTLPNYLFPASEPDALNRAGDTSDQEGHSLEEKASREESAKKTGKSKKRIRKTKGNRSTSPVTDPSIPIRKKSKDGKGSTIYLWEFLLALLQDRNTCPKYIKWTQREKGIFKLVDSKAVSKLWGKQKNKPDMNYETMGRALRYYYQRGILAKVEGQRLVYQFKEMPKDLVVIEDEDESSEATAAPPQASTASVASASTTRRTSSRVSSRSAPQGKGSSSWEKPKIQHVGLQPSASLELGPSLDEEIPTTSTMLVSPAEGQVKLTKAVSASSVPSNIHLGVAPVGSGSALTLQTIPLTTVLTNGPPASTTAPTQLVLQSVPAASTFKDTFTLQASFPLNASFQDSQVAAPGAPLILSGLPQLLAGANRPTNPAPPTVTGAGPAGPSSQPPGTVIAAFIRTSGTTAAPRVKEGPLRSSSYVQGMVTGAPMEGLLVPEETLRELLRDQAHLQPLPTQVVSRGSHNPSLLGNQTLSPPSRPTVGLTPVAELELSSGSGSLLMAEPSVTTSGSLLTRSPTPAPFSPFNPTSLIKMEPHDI
ELF1, sequence (P32519 whole entry): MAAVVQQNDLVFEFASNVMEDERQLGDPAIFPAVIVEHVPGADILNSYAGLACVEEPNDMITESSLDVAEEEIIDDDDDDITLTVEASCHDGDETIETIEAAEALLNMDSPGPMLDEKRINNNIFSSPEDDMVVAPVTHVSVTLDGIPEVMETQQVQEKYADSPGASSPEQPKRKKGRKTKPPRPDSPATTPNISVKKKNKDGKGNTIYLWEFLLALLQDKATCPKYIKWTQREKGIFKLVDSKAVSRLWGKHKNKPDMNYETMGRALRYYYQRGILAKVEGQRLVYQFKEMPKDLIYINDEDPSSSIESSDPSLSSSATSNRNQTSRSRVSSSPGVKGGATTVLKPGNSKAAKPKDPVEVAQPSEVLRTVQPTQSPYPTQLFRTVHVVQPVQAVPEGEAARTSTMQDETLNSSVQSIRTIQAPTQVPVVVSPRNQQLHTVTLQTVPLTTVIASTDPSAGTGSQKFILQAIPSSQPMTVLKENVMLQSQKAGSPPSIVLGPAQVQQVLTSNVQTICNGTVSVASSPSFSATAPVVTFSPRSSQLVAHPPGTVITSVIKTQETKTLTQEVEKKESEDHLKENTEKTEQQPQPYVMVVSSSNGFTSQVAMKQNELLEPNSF
ETV5, sequence (P41161 whole entry): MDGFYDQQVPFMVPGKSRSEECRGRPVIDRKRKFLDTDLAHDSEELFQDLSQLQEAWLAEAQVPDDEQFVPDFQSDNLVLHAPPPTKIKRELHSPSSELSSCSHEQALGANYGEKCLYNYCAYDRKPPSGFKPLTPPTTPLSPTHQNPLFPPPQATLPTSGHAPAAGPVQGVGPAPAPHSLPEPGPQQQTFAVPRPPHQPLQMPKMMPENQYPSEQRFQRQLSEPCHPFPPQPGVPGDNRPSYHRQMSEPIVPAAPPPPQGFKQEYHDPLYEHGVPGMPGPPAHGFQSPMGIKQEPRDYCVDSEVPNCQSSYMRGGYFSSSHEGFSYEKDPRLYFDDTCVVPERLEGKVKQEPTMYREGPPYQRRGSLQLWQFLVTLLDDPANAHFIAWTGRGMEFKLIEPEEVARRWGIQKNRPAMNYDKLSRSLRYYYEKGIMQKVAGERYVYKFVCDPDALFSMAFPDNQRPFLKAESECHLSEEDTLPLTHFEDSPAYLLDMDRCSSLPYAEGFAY
SPIB, sequence (Q01892 whole entry): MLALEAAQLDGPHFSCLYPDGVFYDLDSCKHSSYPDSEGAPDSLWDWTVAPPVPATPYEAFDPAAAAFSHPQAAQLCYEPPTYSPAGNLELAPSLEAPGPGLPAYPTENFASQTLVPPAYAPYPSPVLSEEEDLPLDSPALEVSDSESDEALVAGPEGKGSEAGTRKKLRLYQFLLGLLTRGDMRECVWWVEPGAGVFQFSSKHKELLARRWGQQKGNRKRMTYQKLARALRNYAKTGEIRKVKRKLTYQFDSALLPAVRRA

GCAATC
binding signal (ELK1): 1.05 fold enrichment (6-mer frequency, TF over GST control) | binding signal (GABPA): 1.04 fold enrichment (6-mer frequency, TF over GST control) | binding signal (ERG): 1.03 fold enrichment (6-mer frequency, TF over GST control) | binding signal (ELF1): 1.09 fold enrichment (6-mer frequency, TF over GST control) | binding signal (SPIB): 1.05 fold enrichment (6-mer frequency, TF over GST control) | binding signal (ETV5): 1.06 fold enrichment (6-mer frequency, TF over GST control) | binding signal (ELF4): 1.02 fold enrichment (6-mer frequency, TF over GST control) | binding signal (ELK4): 1.07 fold enrichment (6-mer frequency, TF over GST control) | binding signal (ETV1): 1.06 fold enrichment (6-mer frequency, TF over GST control) | binding signal (ERF): 1.03 fold enrichment (6-mer frequency, TF over GST control) | binding signal (ETV3L): 1.01 fold enrichment (6-mer frequency, TF over GST control) | binding signal (ETS2): 1.04 fold enrichment (6-mer frequency, TF over GST control) | binding signal (ETV3): 1.06 fold enrichment (6-mer frequency, TF over GST control) | binding signal (ETV6): 1.11 fold enrichment (6-mer frequency, TF over GST control)
